Test results: PubChem BioAssay AID1779 (Sanford-Burnham Center for Chemical Genomics, 2009)
The campaign covered roughly 290,000 compounds. About 160 (0.055%) were called active. Cut-off read from the data, not from the text of the source: active = inhibition above about 50%; inactive = the rest. Only a selection was taken, and actives are over-represented in it overall.

biological target: Tyrosine-protein phosphatase non-receptor type 22 (Homo sapiens) (UniProt Q9Y2R2); assay: inhibitors of LYP phosphatase, biochemical, fluorescence intensity, uHTS (AID 1779); details: recombinant LYP phosphatase, at 11.5 µM, active compounds read high;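 note: plate controls were vehicle with enzyme for no effect and no enzyme for full effect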
Sequence (Q9Y2R2 whole entry, looked up): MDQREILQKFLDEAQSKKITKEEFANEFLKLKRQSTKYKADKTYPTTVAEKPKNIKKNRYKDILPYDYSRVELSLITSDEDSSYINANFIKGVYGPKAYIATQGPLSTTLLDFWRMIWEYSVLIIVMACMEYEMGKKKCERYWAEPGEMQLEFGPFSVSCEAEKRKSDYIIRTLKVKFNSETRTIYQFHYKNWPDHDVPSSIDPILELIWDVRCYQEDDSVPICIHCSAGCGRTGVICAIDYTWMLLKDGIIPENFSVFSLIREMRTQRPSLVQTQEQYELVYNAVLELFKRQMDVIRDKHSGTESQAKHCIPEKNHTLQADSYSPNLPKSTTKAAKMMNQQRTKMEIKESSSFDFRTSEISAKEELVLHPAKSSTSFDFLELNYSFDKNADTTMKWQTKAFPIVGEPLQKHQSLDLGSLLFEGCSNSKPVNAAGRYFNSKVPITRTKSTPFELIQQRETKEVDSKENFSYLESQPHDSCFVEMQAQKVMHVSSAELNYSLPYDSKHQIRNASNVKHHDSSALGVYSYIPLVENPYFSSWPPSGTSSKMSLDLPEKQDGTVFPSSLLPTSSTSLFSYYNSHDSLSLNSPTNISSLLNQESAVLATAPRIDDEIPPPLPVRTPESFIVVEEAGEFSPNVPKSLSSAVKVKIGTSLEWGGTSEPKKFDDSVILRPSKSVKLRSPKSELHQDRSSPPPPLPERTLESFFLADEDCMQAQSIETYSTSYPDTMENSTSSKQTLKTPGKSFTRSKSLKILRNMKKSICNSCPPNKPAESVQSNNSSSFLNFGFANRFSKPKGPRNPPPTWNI

SMILES | inhibition
COc1ccc(C(CC(=O)N2CCCCC2)c2c(OC)cc(OC)c3ccc(=O)oc23)cc1 (configuration not stated) | -2.3% (inactive)
NS(=O)(=O)c1ccc(NC(=O)C2C3C=CC(C3)C2C(=O)O)cc1 (configuration not stated) | -7.2% (inactive)
CCCCC(CC)C(=O)NCc1ccc(F)cc1 (configuration not stated) | -9.2% (inactive)
CC1=NN(c2ccccc2)C(=O)/C1=C\C=C1\N(C)c2ccccc2C1(C)C | 6.4% (inactive)
O=C(CN1C(=O)/C(=C2\SC(=S)N(CCS(=O)(=O)O)C2=O)c2ccccc21)Nc1cccc(Br)c1 | 71% (active)
O=C1NC(c2ccc(Br)cc2)=N/C1=C/c1ccco1 | 9.9% (inactive)
O=C(COc1ccccc1F)Nc1cc(S(=O)(=O)N2CCOCC2)ccc1N1CCOCC1 | -1.3% (inactive)
CC1Cc2ccccc2N1CC(=O)Nc1cccc(S(N)(=O)=O)c1 (configuration not stated) | 52.1% (active)
CCn1ncc(/C=N\NC(=O)COc2cc(C)cc(C)c2)c1C | -3.6% (inactive)
CCc1nnc(NS(=O)(=O)c2ccc(NC(=O)c3cccc4ccccc34)cc2)s1 | 1.6% (inactive)
CCNS(=O)(=O)c1cc(S(C)(=O)=O)ccc1Cl | 85.1% (active)
CCOC(=O)c1cc(-c2ccccc2)sc1NC(=S)Nc1cccc(C)n1 | 5.7% (inactive)
COc1ccccc1OCC(=O)OCC(=O)Nc1ncc(Cl)cc1Cl | -9.7% (inactive)
c1ccc(-c2cc(N3CCOCC3)nc3ccccc23)cc1 | 2.6% (inactive)
O=C(Nc1ccc2nc(-c3ccco3)c(-c3ccco3)nc2c1)N1CCCCCC1 | 17.4% (inactive)
C[C@H](NC(=O)Nc1cccc(C(F)(F)F)c1)C(=O)O | -5.3% (inactive)
CCC1CCCCN1CCCNC(=O)c1ccc(CS(=O)(=O)c2ccccc2C)o1 (configuration not stated) | -13.2% (inactive)
O=C(COC(=O)COc1ccc(Cl)cc1)Nc1ccc(F)c([N+](=O)[O-])c1 | 2.2% (inactive)
CS(=O)(=O)N(CC(=O)Nc1ccccc1Br)Cc1ccccc1 | -4.5% (inactive)
CCC(C)NCCOCCOc1ccc(Cl)c2ccccc12 (configuration not stated) | 1.1% (inactive)
COc1ccc2[nH]c(C)c(CCNC(=S)Nc3cc(C)cc(C)c3)c2c1 | 2.4% (inactive)
Cn1c(SCC(=O)N2CCN(c3ccccc3)CC2)nnc1-c1cc2ccccc2o1 | 79.7% (active)
O=C(NC(=S)Nc1ccc(S(=O)(=O)Nc2nccs2)cc1)C1CC1 | 1% (inactive)
COc1ccc(C(=O)Nc2nc(N3C(=O)c4ccccc4C3=O)n(-c3ccccc3)n2)cc1 | -1.2% (inactive)
COc1cccc(/C=N/NC(=O)c2cc3cc([N+](=O)[O-])ccc3s2)c1O | 73.6% (active)
CCOC(=O)c1sc2nc3c(SCCC(=O)O)cc(C(=O)c4cc(OC)ccc4O)cn3c(=O)c2c1C | 53.3% (active)
Cc1cccc(N2CCN(C(=O)Cn3c(=O)[nH]c4ccsc4c3=O)CC2C)c1 (configuration not stated) | -8.5% (inactive)
